PubChem BioAssay (NCATS)
Records with an inconclusive call do not appear. The source made the active and inactive calls. Calls come from the whole dose curve; as a rule, active = well fitted inhibition curve with a large enough effect; inconclusive = small, poorly fitted or top-dose-only effect; inactive = no such curve, though single readings can be large or run the other way.

assay: BET inhibitor-based combinations targeting novel dependencies in MECOM-rearranged (r) AML: SET-2 cell line (AID 2202231); settings: SET-2 AML cells viability, CellTiter-Glo luminescence, 48 h; viability: active compounds read low, series mostly up to about 46 µM; note: nearly all actives have a fitted effect of over 35% in size;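 for viability: plate controls were DMSO treated cells for no effect and wells without cells for full effect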
In short: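 Luminescent ATP readout (CellTiter-Glo) after 48 hr drug exposure gives viability. Curves span 11 concentrations and are normalized to DMSO and empty wells. Activity is reported as area under the curve and its Z-transform within each cell line.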
Potency is the fitted concentration of half-maximal effect.

Compound	viability	Potency
Cc1cc(Nc2cc(N)ncn2)c(=O)n2c1C(=O)NC21CCCCC1	117% (inactive)	–
C=CC(=O)N[C@H]1CCOC[C@H]1Nc1ncc2cc(-c3c(Cl)c(OC)cc(OC)c3Cl)ccc2n1	104% (inactive)	–
Fc1ccc(-c2csc3ncnc(NCc4ccc5c(c4)OCO5)c23)cc1	–	5.9 µM (active)
CCN(C(=O)c1ccccc1OC)c1cc2c(cc1N1CCNC[C@H]1C)n(C)c(=O)n2C	119% (inactive)	–
C=CCc1cccc(/C=N/NC(=O)CN2CCN(Cc3ccccc3)CC2)c1O	–	20.9 µM (active)
CN(C)C/C=C/C(=O)Nc1cc2c(Nc3ccc(F)c(Cl)c3)ncnc2cc1O[C@H]1CCOC1	–	4.68 µM (active)
COc1cc(OC)c(/C=C/S(=O)(=O)Cc2ccc(OC)c(OP(=O)(O)O)c2)c(OC)c1	–	0.132 µM (active)
Nc1nc(OC(c2ccc(-c3cccc(F)c3)cc2)C(F)(F)F)cc(-c2ccc(C[C@@H](N)C(=O)O)cc2)n1 (stereo partly drawn)	100% (inactive)	–
CN[C@@H](C)C(=O)N[C@H](C(=O)N1CCC[C@H]1c1nc(C(=O)c2ccc(F)cc2)cs1)C1CCCCC1	–	16.6 µM (active)
O=C(c1ccc(Nc2nc(C3CC3)cn3c(-c4cn[nH]c4)cnc23)c(F)c1)N1CCOCC1	57.2% (inactive)	–
O=C1S/C(=C\c2ccc(OCc3cccc(B(O)O)c3)cc2)C(=O)N1Cc1ccc(F)cc1	87.6% (inactive)	–
COc1ccc(/C=C\c2cc(OC)c(OC)c(OC)c2)cc1O	–	0.0148 µM (active)
Cc1ccc(-c2ncn(-c3ccc(Nc4nccc(-c5cccc(N6CCOCC6)c5)n4)cc3)n2)cn1	–	3.72 µM (active)
